Source: PubChem BioAssay (Sanford-Burnham Center for Chemical Genomics)
Rows were chosen to be rich in hits. Some 28% of all compounds tested hit in one or more screens of this group.
CD11b adhes enh: enhancers of human CD11b/CD18 binding to fibrinogen; K562 CD11b/CD18 adhesion to fibrinogen, ATPlite luminescence; activation, % at 10 µM; actives 0.07% (n = 93,000); AID 1499;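 active = 10 µM primary screen giving 50% or more activity, confirmed by 40% or more on retest at that dose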
Target sequence (P05107 whole entry, looked up, other chains not shown): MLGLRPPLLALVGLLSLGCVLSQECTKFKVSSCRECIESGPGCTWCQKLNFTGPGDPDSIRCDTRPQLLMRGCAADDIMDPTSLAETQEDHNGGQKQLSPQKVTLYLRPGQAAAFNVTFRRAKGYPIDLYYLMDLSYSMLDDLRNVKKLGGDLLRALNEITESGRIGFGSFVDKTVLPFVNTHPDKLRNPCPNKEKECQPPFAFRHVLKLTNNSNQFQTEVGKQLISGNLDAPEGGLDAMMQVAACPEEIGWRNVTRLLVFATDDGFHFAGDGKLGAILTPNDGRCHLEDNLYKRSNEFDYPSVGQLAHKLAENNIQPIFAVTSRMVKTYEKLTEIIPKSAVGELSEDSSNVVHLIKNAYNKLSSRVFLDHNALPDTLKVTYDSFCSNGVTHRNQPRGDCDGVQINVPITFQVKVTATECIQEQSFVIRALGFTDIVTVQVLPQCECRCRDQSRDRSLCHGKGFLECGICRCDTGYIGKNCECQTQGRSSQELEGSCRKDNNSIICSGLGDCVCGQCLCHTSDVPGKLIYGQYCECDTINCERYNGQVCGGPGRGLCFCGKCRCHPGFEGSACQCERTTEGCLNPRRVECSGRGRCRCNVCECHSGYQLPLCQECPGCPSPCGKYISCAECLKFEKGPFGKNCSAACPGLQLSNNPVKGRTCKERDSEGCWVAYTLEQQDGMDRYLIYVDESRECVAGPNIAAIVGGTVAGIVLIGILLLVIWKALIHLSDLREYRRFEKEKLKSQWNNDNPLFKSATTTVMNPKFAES
CYP2C19 inhib: blocks human cytochrome P450 2C19 | actives 21% (n = 96,000) | inhibition, % at 5 µM | AID 778 | CYP2C19 Supersomes, luciferin-H EGE luminescence, 30 min;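 active = CYP2C19 inhibition above a set limit at 5 µM in the primary screen, cut at about 50% in these data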;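 also: plate controls were negative control wells for no effect and 2.5 mM tranylcypromine positive control for full effect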
CD11b adhes inh: blocks human CD11b/CD18 adhesion to fibrinogen; actives 0.54% (n = 93,000); K562 CD11b/CD18 adhesion to fibrinogen, ATPlite luminescence; Mn2+ added to activate the integrin; P05107+P11215; AID 1497; inhibition, % at 10 µM;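 active = primary inhibition of 50% or more at 10 µM, then 40% or more on retest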
CYP2C9 inh: blocks human cytochrome P450 2C9; AID 777; CYP2C9 Supersomes, luciferin-H conversion, luminescence; inhibition, % at 5 µM; actives 20% (n = 96,000);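 active = blocking of liver enzyme CYP2C9 beyond about 50% at 5 µM, limit read from the data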
CYP2C9 act: increases human cytochrome P450 2C9 activity; actives 1.4% (n = 96,000); AID 1024; activation factor at 5 µM; recombinant CYP2C9, luciferin-H conversion, luminescence; hits give high values; factor 1 = untreated enzyme, 0 = blocked;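 active = activation factor of 2 or more for CYP2C9 at a 5 µM dose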;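 also: 0 = sulfaphenazole-blocked wells and 1 = vehicle-only wells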
CYP2C19 activ: activators of human cytochrome P450 2C19; 96,000 tested, under 10 active; recombinant CYP2C19, luciferin-H EGE luminescence; hits give high values; 0 = fully inhibited enzyme, 1 = untreated enzyme; AID 1025; activation factor at 5 µM; P33261;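 active = activation factor of at least 2 at 5 µM in the primary screen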;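 also: 0 = wells with 2.5 mM tranylcypromine and 1 = vehicle-only wells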
The depositor's hits bear a star; x = no result given.

SMILES | CD11b adhes enh | CYP2C19 inhib | CD11b adhes inh | CYP2C9 inh | CYP2C9 act | CYP2C19 activ
Cc1ccc(O)c(-c2cc(C(F)(F)F)[nH]n2)c1 | x | 21.0 | x | 25.0 | 0.8 | 0.8
Nc1cc(=O)[nH]c(SCc2nc3ccccc3n2Cc2ccccc2)n1 | -2.3 | 46.8 | -7.0 | 82.5* | 0.2 | 0.5
Cc1ccc(NC(=O)COC(=O)c2ccc(OCc3c(C)noc3C)cc2)cc1S(=O)(=O)N1CCOCC1 | 19.0 | x | 16.2 | x | x | x
CCC(C)NC(=O)c1cnn2c1NC(c1ccc3c(c1)OCO3)CC2C(F)(F)F (stereo unspecified) | -0.9 | -0.8 | -3.5 | 1.7 | 1 | 1
CN(C)S(=O)(=O)c1cccc(C(=O)OCC(=O)Nc2ccccc2OC(F)F)c1 | -7.0 | 7.1 | -11.1 | 5.9 | 0.9 | 0.9
Cc1cc(C)n(-c2ccc(C(=O)Nc3ccc4c(c3)OCCO4)cc2)n1 | 0.6 | 50.0* | -2.7 | 22.2 | 0.8 | 0.5
COc1ccc(CN(C(=O)Cc2cccs2)C(C(=O)NC2CCCC2)c2ccncc2)cc1 (stereo unspecified) | x | 79.6* | x | 67.0* | 0.3 | 0.2
c1ccc2c(c1)NC1(CCCCC1)n1c-2nc2ccccc21 | -3.5 | 20.2 | 0.0 | 35.8 | 0.6 | 0.8
Cc1ccc(S(=O)(=O)NC2CCCC(C(=O)O)C2)cc1 (stereo unspecified) | -0.9 | -12.6 | -5.7 | -13.3 | 1.1 | 1.1
Cc1ccc2c(c1)N(CCC(=O)NCc1ccco1)C(=O)CO2 | x | 38.0 | x | -12.6 | 1.1 | 0.6
COc1ccc(OC)c(NC(=O)CSc2nnc(C)n2Cc2ccccc2)c1 | 2.5 | 87.2* | 10.7 | 29.4 | 0.7 | 0.1
O=C(Nc1cc(C(F)(F)F)ccc1Cl)C(Sc1nnc(-c2cccs2)o1)c1ccccc1 (stereo unspecified) | -8.1 | x | 100.2* | x | x | x
O=S(=O)(NCCOc1ccccc1)c1ccc2ccccc2c1 | -3.3 | 1.5 | -3.5 | -105.2 | 2.1* | 1
O=C(CCn1nnc2ccccc21)N1CCC(O)(c2cccc(F)c2)CC1 | 4.1 | 43.3 | -5.0 | 52.0* | 0.5 | 0.6
Cc1[nH]n(-c2ccccc2)c(=O)c1/C=N\NC(=O)C1COc2ccccc2O1 (stereo unspecified) | -3.0 | x | 50.1 | x | x | x
CC(NC(=O)c1ccc(CS(=O)(=O)c2ccc(Cl)cc2)o1)c1ccc2c(c1)OCCO2 (stereo unspecified) | -0.5 | 49.6 | -30.9 | 73.7* | 0.3 | 0.5
CC(=O)Nc1ccc(S(=O)(=O)N2CCCCC2c2cccnc2)cc1 (stereo unspecified) | 3.9 | 15.7 | -16.7 | 17.2 | 0.8 | 0.8
CC(NC(=O)c1cn(C)c2ccc(S(=O)(=O)N3CCCC3)cc2c1=O)c1ccc2c(c1)OCCO2 (stereo unspecified) | x | 9.2 | x | 25.6 | 0.7 | 0.9
O=C(NC1CCCCC1)N(CCN1CCCC1)Cc1cc2cc3c(cc2[nH]c1=O)OCCO3 | -5.3 | 5.2 | -17.8 | 5.6 | 0.9 | 0.9
Cc1noc(/C=C/N(C)C)c1S(=O)(=O)N1CCCC(C(=O)N2CCCCC2)C1 (stereo unspecified) | 1.5 | 3.1 | 2.2 | 57.7* | 0.4 | 1
O=C(O)CCC(=O)N1CCc2cc(S(=O)(=O)N3CCC(Cc4ccccc4)CC3)ccc21 | -5.0 | 32.7 | 16.4 | 18.4 | 0.8 | 0.7
COc1ccc(/C=N/NC(=O)CCc2c(C)n[nH]c2C)cc1O | -4.4 | 9.9 | -13.9 | 64.5* | 0.4 | 0.9
COc1cccc(Cn2c(-c3nonc3N)nc3ccccc32)c1 | 23.5 | 29.6 | -29.3 | 30.7 | 0.7 | 0.7
COc1ccc(Nc2ncnc3c2cnn3Cc2ccccc2)cc1 | -1.9 | 55.0* | -1.1 | 44.0 | 0.6 | 0.4
Cc1ccc(NC(=O)c2cc(C)nn2-c2ccccc2)cc1 | 0.4 | 59.7* | 0.3 | 28.7 | 0.7 | 0.4
SMILES | CD11b adhes enh | CYP2C19 inhib | CD11b adhes inh | CYP2C9 inh | CYP2C9 act | CYP2C19 activ
CCOC(=O)c1sc2ncnc(NCc3ccco3)c2c1C | 1.6 | 41.4 | 6.2 | 38.5 | 0.6 | 0.6
COC(=O)COc1ccc(-c2nn(C)c(=O)c3ccccc23)cc1 | -4.2 | 43.0 | -2.7 | 43.6 | 0.6 | 0.6
CC1CCN(c2c([N+](=O)[O-])nn(-c3ccc4c(c3)OCCO4)[n+]2[O-])CC1 | 2.1 | 18.6 | -39.3 | 38.9 | 0.6 | 0.8
O=C(CSc1nnc(CNc2ccc(Cl)cc2)o1)Nc1nc2ccccc2s1 | -3.6 | -10.6 | -4.1 | 46.0 | 0.5 | 1.1
N#Cc1c(N)oc(-c2ccc3c(c2)OCO3)c1-c1ccc2c(c1)OCO2 | 4.0 | 95.6* | -34.2 | 86.8* | 0.1 | 0
COC(=O)C(O)(CC(=O)Nc1cccc(SC)c1)C(F)(F)F (stereo unspecified) | 0.3 | 32.2 | 11.0 | 11.4 | 0.9 | 0.7
O=C(Nc1ccc(Br)cn1)C1CCCN1S(=O)(=O)c1ccccc1 (stereo unspecified) | x | 52.3* | x | 77.1* | 0.2 | 0.5
CC1CN(C(=O)CN2C(=O)NC3(CCCCCC3)C2=O)CC(C)O1 (stereo unspecified) | x | -5.1 | x | -7.6 | 1.1 | 1.1
COc1cc(NC(=O)NCc2ccncc2)cc(OC)c1OC | 0.6 | 61.5* | -18.1 | 67.1* | 0.3 | 0.4
CCCOc1ccc(C2NC(=S)NC(c3ccccc3)=C2C(=O)Nc2ccc(C)cc2)cc1OC (stereo unspecified) | -1.4 | x | -0.4 | x | x | x
CN=CC1=C(O)CC(C)(C)CC1=O | -3.3 | 1.5 | 11.7 | 19.3 | 0.8 | 1
Cc1c(-c2ccccc2)oc2nc3c(c(=O)n(C)c(=O)n3C)n12 | -1.2 | 5.4 | -12.2 | 4.3 | 1 | 0.9
O=C(CN(c1ccc(F)cc1)S(=O)(=O)c1ccc2c(c1)OCCO2)N1CCOCC1 | -0.4 | 11.2 | -6.9 | 27.8 | 0.7 | 0.9
COc1ccc(NC(C)C(=O)Nc2ccc(C(C)(C)C)cc2)cc1Cl (stereo unspecified) | -2.5 | 93.8* | 15.6 | 90.1* | 0.1 | 0.1
O=C(COc1ccc(Cl)cc1)N1CCN(S(=O)(=O)c2ccccc2)CC1 | 3.2 | 54.8* | 1.0 | 23.5 | 0.8 | 0.5
O=c1c2ccccc2sn1-c1ccccc1 | -7.5 | 44.2 | 86.4 | 74.8* | 0.3 | 0.6
Cc1nc([N+](=O)[O-])c(Sc2nc3ccc([N+](=O)[O-])cc3[nH]2)n1Cc1ccccc1 | -2.0 | x | 14.5 | x | x | x
CCc1ccc(C(=O)CN(C#N)c2nc(C)cc(C)n2)cc1 | x | 26.9 | x | -71.4 | 1.7 | 0.7
COc1ccc(CCNC(=O)CN(C2CCCCC2)S(C)(=O)=O)cc1 | 3.4 | 38.2 | 0.6 | 15.0 | 0.8 | 0.6
CCSc1nnc2c(n1)OC(c1ccc(C(=O)O)cc1)N(C(C)=O)c1ccccc1-2 (stereo unspecified) | -3.9 | -8.0 | 5.8 | -30.1 | 1.3 | 1.1
CN(C(=O)c1ccc(-c2nn(C)c(=O)c3ccccc23)cc1)c1ccccc1 | -2.8 | 47.3 | -42.7 | 62.3* | 0.4 | 0.5
CCn1cnc2cc(NCc3ccc(C)cc3)ccc21 | -0.8 | 74.9* | -1.1 | 11.6 | 0.9 | 0.3
CSCCC(NC(=O)c1cc([N+](=O)[O-])ccc1Cl)C(=O)O (stereo unspecified) | 2.1 | x | 7.8 | x | x | x
CCOC(=O)c1ccc(NC(=O)CC2C(=O)N(c3ccccc3)C(=O)N2CCCOC)cc1 (stereo unspecified) | -0.4 | 91.6* | 1.5 | 78.7* | 0.2 | 0.1
